Data taken from the supplement of paper PMC13380429.

System: Vero E6 infected with SARS-CoV-2
Assay: inhibition of SARS-CoV-2 cytopathic effect; higher = more antiviral protection, active = above 15
Settings: 48 h

Measured: inhibition of SARS-CoV-2 cytopathic effect

O=C(c1ccc2nccnc2c1)N1CCCCC1 [ampalex]
inactive: 1 nM -0.24% | 8.33 nM 0.88% | 100 nM 0.65% | 833.33 nM 0.17% | 10000 nM 0.77%

CCOC(=O)[N-]c1c[n+](N2CCOCC2)no1 [molsidomine]
inactive: 1 nM -0.39% | 8.33 nM 1.12% | 100 nM 2.15% | 833.33 nM 1.58% | 10000 nM -0.19%

O=Nc1c(O)[nH]c2c(Cl)c(Cl)ccc12
inactive: 1 nM -0.18% | 8.33 nM -0.08% | 100 nM -2.11% | 833.33 nM -0.54% | 10000 nM -3.64%

C[C@]12C=CC(=O)C=C1CC[C@@H]1[C@@H]2CC[C@]2(C)OC(=O)CC[C@@H]12 [Testolactone]
inactive: 1 nM -1.05% | 8.33 nM -0.81% | 100 nM -0.43% | 833.33 nM -1.59% | 10000 nM 11.2%

COc1ccccc1OC(=O)C(C)c1ccc(CC(C)C)cc1 (stereo not given) [metoxibutropate]
inactive: 1 nM -3.38% | 8.33 nM -2.87% | 100 nM -1.26% | 833.33 nM -1.98% | 10000 nM -3.16%

O=C(O)c1cc(=O)c2ccccc2o1 [chromocarb]
inactive: 1 nM -1.09% | 8.33 nM -0.13% | 100 nM -0.55% | 833.33 nM 3.21% | 10000 nM -0.51%

Cc1nc2c(OCc3ccccc3)cccn2c1CC#N
inactive: 1 nM -1.06% | 8.33 nM 0.99% | 100 nM 2.87% | 833.33 nM 0.07% | 10000 nM 1.07%

C[C@H]1C[C@H]2[C@@H]3CCC4=CC(=O)C=C[C@]4(C)[C@@]3(F)[C@@H](O)C[C@]2(C)[C@@]1(O)C(=O)CO [betamethasone]
inactive: 1 nM 0.395% | 8.33 nM -1.08% | 100 nM 2.04% | 833.33 nM 1.69% | 10000 nM -0.195%

FC(F)(F)c1ccc(/C=C/c2nc(COc3ccc(CCCCn4ccnn4)cc3)co2)cc1 [mubritinib]
inactive: 1 nM 2.13% | 8.33 nM 1.62% | 100 nM 2.58% | 833.33 nM 3.2% | 10000 nM 1.47%

OC(c1ccccc1)C1CCN(CCc2ccccc2)CC1 (stereo not given)
inactive: 1 nM -0.21% | 8.33 nM 1.17% | 100 nM -0.64% | 833.33 nM -0.54% | 10000 nM 0.25%

CN1CCC(COc2cnc(-c3cccc(Cn4nc(-c5cccc(C#N)c5)ccc4=O)c3)nc2)CC1
inactive: 1 nM 1% | 8.33 nM 1.71% | 100 nM 1.4% | 833.33 nM 2.63% | 10000 nM 9.19%

CCOc1nc2cccc(C(=O)O)c2n1Cc1ccc(-c2ccccc2-c2nnn[nH]2)cc1 [candesartan]
inactive: 1 nM -1.63% | 8.33 nM -2.91% | 100 nM -3.25% | 833.33 nM -3.84% | 10000 nM -1.38%

C[C@]12CC[C@H](O)C[C@H]1CC[C@@H]1[C@@H]2C[C@@H](O)[C@]2(C)[C@@H](C3=CC(=O)OC3)CC[C@]12O [digoxigenin]
inactive: 1 nM -0.69% | 8.33 nM -0.54% | 100 nM -6.58% | 833.33 nM -10.3% | 10000 nM -14.1%

O=C(Nc1cc(C(F)(F)F)cc(C(F)(F)F)c1)Nc1c(Br)cc(Br)cc1-c1nnn[nH]1
inactive: 1 nM 1.22% | 8.33 nM 1.04% | 100 nM -0.61% | 833.33 nM -2.22% | 10000 nM -3.2%

CN(C)Cc1cccc(N=C(c2ccccc2)c2c(O)[nH]c3cc(C(=O)N(C)C)ccc23)c1
inactive: 1 nM 1.09% | 8.33 nM 1.08% | 100 nM 1.9% | 833.33 nM -0.95% | 10000 nM -4.44%

CN(C)[C@@H]1C(O)=C(C(N)=O)C(=O)[C@@]2(O)C(O)=C3C(=O)c4c(O)ccc(Cl)c4[C@@](C)(O)[C@H]3C[C@@H]12
inactive: 1 nM 0.81% | 8.33 nM 3.66% | 100 nM 0.73% | 833.33 nM 1.21% | 10000 nM -0.28%

O=C(Cn1ccnc1[N+](=O)[O-])NCc1ccccc1 [benznidazole]
inactive: 1 nM -0.15% | 8.33 nM -0.69% | 100 nM -2.08% | 833.33 nM -0.42% | 10000 nM 0.58%

CCN(C(C)=O)c1cccc(-c2ccnc3c(C#N)cnn23)c1
inactive: 1 nM -0.78% | 8.33 nM -1.57% | 100 nM -2.79% | 833.33 nM -0.59% | 10000 nM -0.53%

COc1ccc2[nH]c(-c3ccccc3)c(CCNC(C)=O)c2c1 [2-phenylmelatonin]
inactive: 1 nM 0.42% | 8.33 nM -1.88% | 100 nM 0.56% | 833.33 nM -2.59% | 10000 nM -0.4%
